Laboratory results: PubChem BioAssay (EPA / NIEHS)
Inconclusive results are not listed. The source made the active and inactive calls. How the source made its calls, unless noted: active means hit-call score of the fitted dose curve at least 0.9, where 1 is the maximum; inactive means score below 0.9.

Experiments:
[1] = read-out: Tissue Factor, F3 (gene 2152); assay: BSK_LPS_TissueFactor: BioMAP Diversity Plus: LPS Assay for Tissue Factor Biomarker Activity (AID 2283084); conditions: primary human HUVEC with PBMC; actives raise or lower the signal
Outline: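 Compound was added to an endothelial cell/PBMC co-culture, and after 24 h tissue factor (CD142) was read by ELISA. Gain or loss of signal was fitted against a DMSO baseline, and parallel SRB staining (560 nm) tracked overt cytotoxicity.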

[2] = read-out: Tumor necrosis factor (Homo sapiens) (UniProt P01375); assay: BSK_LPS_TNFa: BioMAP Diversity Plus: LPS Assay for Tumour Necrosis Factor alpha (TNFa) Biomarker Activity (AID 2283085); conditions: primary human HUVEC with PBMC; actives raise or lower the signal;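 on AC50: TNFa protein level quantified by ELISA in the co-culture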
Outline: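 TNFa was quantified by ELISA in LPS-activated co-cultures of human endothelial cells and PBMC, 24 h post-dosing. Both increases and decreases versus DMSO were fitted.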

[3] = read-out: Vascular cell adhesion molecule 1 (VCAM1), VCAM1 (gene 7412); assay: BSK_LPS_VCAM1: BioMAP Diversity Plus: LPS Assay for Vascular cell adhesion molecule 1 (VCAM1) Biomarker Activity (AID 2283086); conditions: primary human HUVEC with PBMC; actives raise or lower the signal
Outline: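 VCAM-1 quantified by ELISA in an LPS-activated co-culture of human endothelial cells and peripheral blood mononuclear cells, read 24 h post-treatment. Fitted in both directions versus DMSO; parallel SRB staining flags overt cytotoxicity.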

[4] = read-out: CD38, CD38 (gene 952); assay: BSK_SAg_CD38: BioMAP Diversity Plus: SAg Assay for CD38 Biomarker Activity (AID 2283087); conditions: primary human HUVEC with PBMC; actives raise or lower the signal
Outline: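 CD38 quantified by ELISA (fluorescence) in a superantigen-activated endothelial cell–PBMC co-culture at 24 h post-dose. Activity fitted in both directions relative to DMSO; parallel SRB and Alamar Blue cytotoxicity read-outs.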

[5] = read-out: CD40, CD40 (gene 958); assay: BSK_SAg_CD40: BioMAP Diversity Plus: SAg Assay for CD40 Biomarker Activity (AID 2283088); conditions: primary human HUVEC with PBMC; actives raise or lower the signal
Outline: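 CD40 is measured by fluorescence ELISA in an endothelial/PBMC primary human co-culture at 24 h post-dose. Fitting is bidirectional, DMSO baseline. Parallel SRB staining (560 nm) flags cytotoxicity.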

[6] = read-out: CD69, CD69 (gene 969); assay: BSK_SAg_CD69: BioMAP Diversity Plus: SAg Assay for CD69 Biomarker Activity (AID 2283089); conditions: primary human HUVEC with PBMC; actives raise or lower the signal;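 on AC50: cell surface CD69 protein quantified by ELISA with fluorescence detection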
Outline: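 Values derive from bidirectional fitting relative to DMSO vehicle. Cells: umbilical vein endothelium plus peripheral blood mononuclear cells, treated 24 h before fluorescent ELISA for CD69.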

[7] = read-out: Monocyte Chemoattractant Protein-1 (MCP1), CCL2 (gene 6347); assay: BSK_SAg_MCP1: BioMAP Diversity Plus: SAg Assay for Monocyte Chemoattractant Protein-1 (MCP1) Biomarker Activity (AID 2283090); conditions: primary human HUVEC with PBMC; actives raise or lower the signal
Outline: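 Values derive from bidirectional fitting of ELISA-measured MCP1 against DMSO controls. Readings were taken 24 h after dosing human vascular endothelial cells co-cultured with peripheral blood mononuclear cells under superantigen stimulation.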

[8] = read-out: E-selectin (Homo sapiens) (UniProt P16581); assay: BSK_SAg_Eselectin: BioMAP Diversity Plus: SAg Assay for Eselectin Biomarker Activity (AID 2283091); conditions: primary human HUVEC with PBMC; actives raise or lower the signal
Outline: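 Cell-surface E-selectin is read by ELISA at 24 h in the SAg co-culture of HUVEC and PBMC. Curves are fitted in both directions relative to DMSO. Parallel SRB total-protein staining tracks overt toxicity.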

[9] = read-out: Monokine induced gamma interferon (MIG), CXCL9 (gene 4283); assay: BSK_SAg_MIG: BioMAP Diversity Plus: SAg Assay for Monokine induced gamma interferon (MIG) Biomarker Activity (AID 2283092); conditions: primary human HUVEC with PBMC; actives raise or lower the signal
Outline: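 Values reflect bidirectional fitting of ELISA-measured MIG against DMSO vehicle, taken 24 h after dosing of a co-culture of human umbilical vein endothelial cells and peripheral blood mononuclear cells.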

[10] = BSK_SAg_PBMCCytotoxicity: PBMC Cytotoxicity Assessment in the BioMAP Diversity Plus: SAg Assay (AID 2283093); conditions: primary human HUVEC with PBMC;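 further: PBMC viability measured as Alamar Blue reduction fluorescence at 546/580 nm; fitted both ways against DMSO so a hit may be loss or gain of signal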;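 on AC50: PBMC superantigen activated with SEB plus TSST-1 one hour after compound addition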
Outline: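 Alamar Blue reduction (6 h, 546/580 nm) reports PBMC cytotoxicity after 90 h superantigen activation (SEB, TSST-1; 20 ng/mL final each) with 1 h compound pre-treatment. Gain or loss of signal fitted versus DMSO.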

[11] = read-out: Interleukin-8 (IL8), CXCL8 (gene 3576); assay: BSK_SAg_IL8: BioMAP Diversity Plus: SAg Assay for Interleukin-8 (IL8) Biomarker Activity (AID 2283094); conditions: primary human HUVEC with PBMC; actives raise or lower the signal
Outline: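 ELISA readout of IL-8 from a superantigen-activated endothelial/PBMC primary human co-culture, taken 24 h post-dosing and fitted in both directions against DMSO; parallel SRB total-protein staining flags overt cytotoxicity.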

[12] = BSK_SAg_Proliferation: Cell Proliferation Assessment in the BioMAP Diversity Plus: SAg Assay (AID 2283095); conditions: primary human HUVEC with PBMC;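 further: relative cell number as total protein by SRB absorbance in sub-confluent culture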
Outline: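 Relative cell number in the endothelial cell/PBMC co-culture was quantified at 96 h by SRB staining (0.1% SRB, 10% TCA fixation, read at 560 nm). Curves were fitted in both directions relative to DMSO baseline.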

[13] = BSK_SAg_SRB: Viability Assessment in the BioMAP Diversity Plus: SAg Assay (AID 2283096); conditions: primary human HUVEC with PBMC;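 further: cells read one day after compound addition; hits may be either gain or loss of signal compared with DMSO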
Outline: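 This overt-cytotoxicity endpoint quantifies protein in human endothelial/PBMC co-cultures at 24 h using SRB absorbance (560 nm) after trichloroacetic acid fixation. Values reflect signal change from the DMSO negative control, fitted bidirectionally.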

[14] = target: human CYP2B6, CYP2B6 (gene 1555) (UniProt P20813); assay: NVS_ADME_hCYP2B6: NovaScreen (NVS) CYP450-related Enzyme Activity (ADME) Assay for human CYP2B6 (AID 2283101; active means hit-call score of the fitted dose curve at least 0.9, where 1 is the maximum)
human CYP2B6, CYP2B6 (gene 1555), sequence (P20813 whole entry, looked up): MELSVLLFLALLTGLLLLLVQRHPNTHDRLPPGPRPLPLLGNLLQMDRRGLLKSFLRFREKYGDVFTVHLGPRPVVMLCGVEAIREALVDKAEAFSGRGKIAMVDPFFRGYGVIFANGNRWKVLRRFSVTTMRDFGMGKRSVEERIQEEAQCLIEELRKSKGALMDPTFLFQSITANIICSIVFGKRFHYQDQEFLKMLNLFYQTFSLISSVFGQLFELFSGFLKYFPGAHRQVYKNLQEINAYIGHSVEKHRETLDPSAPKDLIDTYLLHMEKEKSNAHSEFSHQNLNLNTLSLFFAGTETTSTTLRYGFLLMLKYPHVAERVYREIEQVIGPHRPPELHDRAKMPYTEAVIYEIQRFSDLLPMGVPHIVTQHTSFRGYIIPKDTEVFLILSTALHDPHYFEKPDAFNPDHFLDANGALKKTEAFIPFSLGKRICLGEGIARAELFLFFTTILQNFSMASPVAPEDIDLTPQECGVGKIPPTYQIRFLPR
Outline: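 Compounds were first screened in duplicate at 10 uM against recombinant enzyme, with the fluorescent product measured after 1 hour. Active compounds were retested over a concentration series. Loss of fluorescence versus acetonitrile control was scored as reduced enzyme activity.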

[15] = target: human CYP1A2, CYP1A2 (gene 1544) (UniProt P05177); assay: NVS_ADME_hCYP1A2: NovaScreen (NVS) CYP450-related Enzyme Activity (ADME) Assay for human CYP1A2 (AID 2283102; active means hit-call score of the fitted dose curve at least 0.9, where 1 is the maximum;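 further: fluorescence from turnover of a fluorogenic substrate by recombinant insect-cell CYP1A2; potency for inhibition since loss of fluorescence marks reduced CYP1A2 activity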)
human CYP1A2, CYP1A2 (gene 1544), sequence (P05177 whole entry, looked up): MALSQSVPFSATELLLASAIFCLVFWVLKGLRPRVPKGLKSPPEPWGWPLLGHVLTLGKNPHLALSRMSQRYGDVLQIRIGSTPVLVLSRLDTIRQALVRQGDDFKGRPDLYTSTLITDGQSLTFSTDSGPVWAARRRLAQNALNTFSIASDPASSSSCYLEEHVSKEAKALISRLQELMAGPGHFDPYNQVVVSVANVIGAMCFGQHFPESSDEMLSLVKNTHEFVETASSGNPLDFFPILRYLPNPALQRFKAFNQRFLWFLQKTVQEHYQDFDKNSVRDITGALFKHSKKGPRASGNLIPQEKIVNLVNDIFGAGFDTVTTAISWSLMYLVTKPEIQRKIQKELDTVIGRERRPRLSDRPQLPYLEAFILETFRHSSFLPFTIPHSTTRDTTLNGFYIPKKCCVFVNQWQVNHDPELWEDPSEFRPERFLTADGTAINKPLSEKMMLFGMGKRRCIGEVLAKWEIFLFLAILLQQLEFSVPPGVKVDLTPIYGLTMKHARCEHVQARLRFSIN
Outline: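 Enzyme activity of insect-cell-expressed human CYP1A2 measured by fluorescence 0.5 h after compound addition, relative to acetonitrile. Compounds first tested in duplicate at 10 uM, actives followed up in concentration series.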

[16] = target: human CYP2D6, CYP2D6 (gene 1565) (UniProt P10635); assay: NVS_ADME_hCYP2D6: NovaScreen (NVS) CYP450-related Enzyme Activity (ADME) Assay for human CYP2D6 (AID 2283107; active means hit-call score of the fitted dose curve at least 0.9, where 1 is the maximum)
human CYP2D6, CYP2D6 (gene 1565), sequence (P10635 whole entry, looked up): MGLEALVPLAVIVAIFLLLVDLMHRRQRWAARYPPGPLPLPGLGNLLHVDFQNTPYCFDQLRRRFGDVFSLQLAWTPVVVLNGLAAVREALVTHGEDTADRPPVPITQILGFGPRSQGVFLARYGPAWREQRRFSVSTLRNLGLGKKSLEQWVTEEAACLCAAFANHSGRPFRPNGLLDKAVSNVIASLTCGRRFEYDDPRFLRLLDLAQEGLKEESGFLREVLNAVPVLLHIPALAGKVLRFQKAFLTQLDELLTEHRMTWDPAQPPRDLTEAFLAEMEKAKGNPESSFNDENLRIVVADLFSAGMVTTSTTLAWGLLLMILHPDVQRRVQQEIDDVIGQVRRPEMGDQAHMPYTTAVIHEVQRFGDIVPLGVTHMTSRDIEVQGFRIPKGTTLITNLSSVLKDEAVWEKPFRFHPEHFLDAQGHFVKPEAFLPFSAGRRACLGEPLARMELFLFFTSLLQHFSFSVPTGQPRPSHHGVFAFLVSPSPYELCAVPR
Outline: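 Fluorescence readout of recombinant CYP2D6 (insect-cell derived) activity after 1 h incubation with test chemical. Acetonitrile served as baseline, loss-of-signal direction. Single-concentration duplicate screening at 10 uM preceded concentration-response retesting.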

[17] = target: Cytochrome P450 3A4 (Homo sapiens) (UniProt P08684); assay: NVS_ADME_hCYP3A4: NovaScreen (NVS) CYP450-related Enzyme Activity (ADME) Assay for human CYP3A4 (AID 2283110; active means hit-call score of the fitted dose curve at least 0.9, where 1 is the maximum)
Cytochrome P450 3A4 (Homo sapiens), sequence (P08684 whole entry, looked up): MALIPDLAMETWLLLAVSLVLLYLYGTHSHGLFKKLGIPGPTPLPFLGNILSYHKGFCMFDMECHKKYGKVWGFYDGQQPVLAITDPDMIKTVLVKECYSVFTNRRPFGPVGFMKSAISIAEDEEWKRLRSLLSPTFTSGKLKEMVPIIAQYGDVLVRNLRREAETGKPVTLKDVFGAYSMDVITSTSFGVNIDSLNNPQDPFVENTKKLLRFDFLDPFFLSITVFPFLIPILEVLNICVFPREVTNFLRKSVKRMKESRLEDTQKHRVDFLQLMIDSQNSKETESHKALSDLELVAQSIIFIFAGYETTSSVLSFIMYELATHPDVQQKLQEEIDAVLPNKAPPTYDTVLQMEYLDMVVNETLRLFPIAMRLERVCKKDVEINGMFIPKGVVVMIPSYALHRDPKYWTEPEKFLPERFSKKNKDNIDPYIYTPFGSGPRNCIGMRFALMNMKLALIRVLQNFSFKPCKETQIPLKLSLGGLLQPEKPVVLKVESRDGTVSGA
Outline: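 Activity is derived from decreased fluorescence intensity relative to acetonitrile, measured 0.33 hour after dosing insect-cell-expressed CYP3A4 in a cell-free format. Screening used 10 uM in duplicate before concentration-response follow-up.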

[18] = target: human CYP1A1, CYP1A1 (gene 1543) (UniProt P04798); assay: NVS_ADME_hCYP1A1: NovaScreen (NVS) CYP450-related Enzyme Activity (ADME) Assay for human CYP1A1 (AID 2283100; active means hit-call score of the fitted dose curve at least 0.9, where 1 is the maximum)
human CYP1A1, CYP1A1 (gene 1543), sequence (P04798 whole entry, looked up): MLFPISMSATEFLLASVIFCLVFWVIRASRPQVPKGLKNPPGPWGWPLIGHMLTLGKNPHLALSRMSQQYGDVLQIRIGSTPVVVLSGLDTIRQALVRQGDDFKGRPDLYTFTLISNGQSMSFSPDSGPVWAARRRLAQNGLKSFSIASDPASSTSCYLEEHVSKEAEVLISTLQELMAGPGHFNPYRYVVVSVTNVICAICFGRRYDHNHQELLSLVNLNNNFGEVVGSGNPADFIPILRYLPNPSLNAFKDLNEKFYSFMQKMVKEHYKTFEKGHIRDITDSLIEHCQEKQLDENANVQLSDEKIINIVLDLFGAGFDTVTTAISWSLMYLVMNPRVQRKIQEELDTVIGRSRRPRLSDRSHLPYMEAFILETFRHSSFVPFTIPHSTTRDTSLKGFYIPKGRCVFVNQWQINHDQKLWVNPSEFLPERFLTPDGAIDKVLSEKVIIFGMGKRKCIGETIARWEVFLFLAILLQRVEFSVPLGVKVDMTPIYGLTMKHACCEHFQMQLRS
Outline: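 Chemicals were first tested in duplicate at 10 uM, and those passing a 30% inhibition threshold were rerun as concentration series topping at 20 uM. Fluorescence read-out of recombinant enzyme turnover after 1 h, relative to acetonitrile.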

Measured: AC50

E-selectin (Homo sapiens), sequence (P16581 whole entry, looked up): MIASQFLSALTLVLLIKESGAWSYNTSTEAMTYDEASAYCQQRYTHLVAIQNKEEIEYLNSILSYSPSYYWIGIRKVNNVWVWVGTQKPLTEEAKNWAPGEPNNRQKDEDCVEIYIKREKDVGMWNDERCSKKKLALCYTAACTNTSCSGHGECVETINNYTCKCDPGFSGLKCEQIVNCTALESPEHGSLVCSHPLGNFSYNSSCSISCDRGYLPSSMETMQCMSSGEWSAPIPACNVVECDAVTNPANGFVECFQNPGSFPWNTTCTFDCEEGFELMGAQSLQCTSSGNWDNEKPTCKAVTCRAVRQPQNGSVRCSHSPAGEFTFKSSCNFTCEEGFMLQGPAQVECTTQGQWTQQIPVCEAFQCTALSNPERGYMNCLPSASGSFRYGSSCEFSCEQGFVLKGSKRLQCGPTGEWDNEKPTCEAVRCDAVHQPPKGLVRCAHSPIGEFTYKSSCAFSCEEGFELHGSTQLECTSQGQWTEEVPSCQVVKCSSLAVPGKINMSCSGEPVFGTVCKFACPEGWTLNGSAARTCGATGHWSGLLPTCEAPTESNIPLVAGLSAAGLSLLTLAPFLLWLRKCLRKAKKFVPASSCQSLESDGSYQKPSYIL
Tumor necrosis factor (Homo sapiens), sequence (P01375 whole entry, looked up): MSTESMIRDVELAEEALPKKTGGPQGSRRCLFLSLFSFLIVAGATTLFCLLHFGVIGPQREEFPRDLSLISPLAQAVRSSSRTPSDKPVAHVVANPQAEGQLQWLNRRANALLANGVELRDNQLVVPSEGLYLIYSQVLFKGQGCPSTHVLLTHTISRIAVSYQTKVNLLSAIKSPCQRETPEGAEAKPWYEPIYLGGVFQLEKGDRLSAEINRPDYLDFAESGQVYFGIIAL

CCCCCCCCCCCO
active: [10] 33.1 µM | [12] 33.6 µM
not listed: [14] | [15] | [16] | [17] | [18]
inactive: all other assays above

CN1C(=O)N(c2ccccc2Br)Cc2cnc(Nc3ccc4c(c3)OCC(CO)O4)nc21 (stereo not drawn)
active: [1] 3.52 µM | [2] 3.14 µM | [3] 7.92 µM | [4] 2.36 µM | [5] 2.19 µM | [6] 2.08 µM | [7] 1.9 µM | [8] 1.37 µM | [9] 2.89 µM | [10] 1.87 µM | [11] 1.62 µM | [12] 1.52 µM | [13] 2.23 µM

CCCCCCCCCCCCO
active: [1] 19.8 µM | [2] 29.7 µM | [3] 19.8 µM | [4] 34.7 µM | [5] 31.6 µM | [6] 31 µM | [7] 30.4 µM | [8] 31.7 µM | [9] 36.3 µM | [10] 35.1 µM | [11] 19.8 µM | [12] 30.1 µM | [13] 31.3 µM

O=CCCCC=O
active: [2] 32.7 µM | [3] 33 µM | [5] 29.8 µM | [8] 30.3 µM | [10] 20.6 µM | [12] 32.8 µM
inactive: [1] | [4] | [6] | [7] | [9] | [11] | [13]

Cc1cc2c(cc1C(F)(F)F)N(C(=O)Nc1ccc(Oc3cccnc3C)nc1)CC2
active: [3] 14.4 µM | [4] 7.33 µM | [5] 18.4 µM
not listed: [14] | [15] | [16] | [17] | [18]
inactive: all other assays above

CCCCCCCCOC(=O)c1cc(O)c(O)c(O)c1
active: [1] 32.4 µM | [2] 32.3 µM | [3] 30.6 µM | [4] 13.1 µM | [5] 14.8 µM | [6] 16.6 µM | [7] 20 µM | [8] 16 µM | [9] 30.4 µM | [10] 27.7 µM | [11] 11.5 µM | [12] 5.52 µM | [13] 24.8 µM | [14] 10.1 µM | [15] 4.26 µM | [16] 10.1 µM | [17] 15.4 µM

Clc1cc(Cl)c2c(c1)N=C1CCCCCN1C2
active: [18] 0.764 µM | [15] 2.34 µM | [16] 2.71 µM
not listed: [14] | [17]
inactive: all other assays above
